Consider 32 compounds from PubChem BioAssay AID1347420 (Sanford-Burnham Center for Chemical Genomics, 2020).

Out of some 1,300 compounds screened, about 980 (75%) were called active. Inconclusive results (about 4%) are left out. Some of the results follow. Values without a mark were called inactive.

The target of this experiment is Sulfhydryl oxidase 1 (Homo sapiens) (UniProt O00391). In words: QSOX1 enzyme inhibitors, primary screen, biochemical, HyperBlu H2O2 luminescence, HTS (AID 1347420). Also: values above 100% were filed as inconclusive. The following applies: recombinant QSOX1, HyperBlu H2O2 luminescence; at 12.5 µM; stronger effect = higher value; active = any value above zero.
Sulfhydryl oxidase 1 (Homo sapiens), sequence (O00391 whole entry, looked up): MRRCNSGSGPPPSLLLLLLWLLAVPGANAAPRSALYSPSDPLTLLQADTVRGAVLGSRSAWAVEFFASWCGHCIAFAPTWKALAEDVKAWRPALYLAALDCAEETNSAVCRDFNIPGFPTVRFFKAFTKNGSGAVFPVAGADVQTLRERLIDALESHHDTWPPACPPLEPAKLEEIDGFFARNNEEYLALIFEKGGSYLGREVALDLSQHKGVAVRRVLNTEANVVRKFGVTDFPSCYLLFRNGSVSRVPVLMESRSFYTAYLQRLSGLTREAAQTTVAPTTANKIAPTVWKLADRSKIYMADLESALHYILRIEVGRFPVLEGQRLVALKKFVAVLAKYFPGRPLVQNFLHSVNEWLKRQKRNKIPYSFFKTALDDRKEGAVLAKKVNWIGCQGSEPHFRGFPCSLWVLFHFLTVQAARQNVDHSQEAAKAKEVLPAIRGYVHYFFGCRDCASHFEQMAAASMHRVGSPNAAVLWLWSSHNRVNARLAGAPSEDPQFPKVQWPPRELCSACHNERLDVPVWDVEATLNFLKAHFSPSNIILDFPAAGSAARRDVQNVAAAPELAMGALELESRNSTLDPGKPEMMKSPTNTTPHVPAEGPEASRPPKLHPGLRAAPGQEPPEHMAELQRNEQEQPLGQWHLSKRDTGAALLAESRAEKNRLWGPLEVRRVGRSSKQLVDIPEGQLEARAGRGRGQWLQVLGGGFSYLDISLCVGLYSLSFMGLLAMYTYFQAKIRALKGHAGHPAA
`COc1ccccc1OCC(O)CN1CCN(CC(=O)Nc2c(C)cccc2C)CC1` (configuration not stated): the inhibition was 2.7% (active). In the case of `CSC(N)=NCCC[C@H](N)C(=O)O`, the inhibition was 8% (active).

As to `O=C(O)[C@@H]1C[C@H](C(=O)O)N1`, the inhibition was -18.8%. Regarding `NCCCCNCCCN`, the inhibition was -8.3%. To `CCCCNc1c(C(=O)OCC)c(C)nc2c1cnn2CC` belongs 12.7% (active); to `CN1C(C(=O)Nc2ccccn2)=C(O)c2ccccc2S1(=O)=O`, 35.6% (active). To `NCC(O)C1CCCCCCC1` (configuration not stated) belongs 18.4% (active). The figure for `O=C(O)CCCC[C@@H]1CCSS1` is 0.1% (active); for `C[C@]12C=CC(=O)C=C1CC[C@@H]1C2=CC[C@]2(C)[C@@H](C(=O)CN3CCN(c4cc(N5CCCC5)nc(N5CCCC5)n4)CC3)CC[C@@H]12` it is 21.5% (active). Turning to `C=CC(N)CCC(=O)O` (configuration not stated), the inhibition is -9.5%.

As for `CN(C(=O)CCCOc1ccc2[nH]c(=O)ccc2c1)C1CCCCC1`, the inhibition is 13.1% (active).

Consider `Cc1ccc(S(=O)(=O)NC(=O)NN2CCCCCC2)cc1`, for which the inhibition is 49.9% (active). The figure for `CN1CCC(=C2c3ccccc3C=Cc3ccccc32)CC1` is -2.7%; for `CC(N)C1CCC(C(=O)Nc2ccncc2)CC1` (configuration not stated) it is 23% (active); for `Cn1ccnc1` it is 9.1% (active). Consider `CN1CCC[C@H]1c1cccnc1`, for which the inhibition was 2.5% (active). The figure for `Brc1c(NC2=NCCN2)ccc2nccnc12` is 21.8% (active); for `O=c1cc(N2CCOCC2)oc2c(-c3ccccc3)cccc12` it is 4.6% (active). As for `CC1(C)C(=O)N(CCN2CCC(C(=O)c3ccc(F)cc3)CC2)c2ccccc21`, the inhibition was 7.2% (active). As to `CC(=O)c1ccc(S(=O)(=O)NC(=O)NC2CCCCC2)cc1`, the inhibition is -1.5%. Regarding `CCOC(=O)C1=C[C@]2(CC)CCCN3CCc4c(n1c1ccccc41)[C@@H]32`, the inhibition was 8.5% (active).

Take `COc1ccc2[nH]cc(CCNC(C)=O)c2c1`: the inhibition was 15.6% (active). The figure for `CCCn1c(=O)c2[nH]c(C3CCCC3)nc2n(CCC)c1=O` is 5.5% (active). For `CCCCCCCCCC[Si](C)(C)CCC(=O)NC(Cc1ccc(C)cc1)c1ccccc1` (configuration not stated), the inhibition is 19.6% (active). To `CN(C)C/C=C(/c1ccc(Br)cc1)c1cccnc1` belongs -9.2%; to `C=C[C@H]1CN2CC[C@@H]1C[C@@H]2[C@H](O)c1ccnc2ccc(OC)cc12`, 4.7% (active); to `NCCCC(N)(C(=O)O)C(F)F` (configuration not stated), 4.1% (active).

Turning to `CC(C)(CO)Cc1cc(C(C)(C)C)c(O)c(C(C)(C)C)c1`, the inhibition was -2.3%. In the case of `COc1ccc(CN(CCN(C)C)c2ccccn2)cc1`, the inhibition was 36.6% (active). For the compound `O=C(O)/C=C/c1cnc[nH]1`, the inhibition is 10.6% (active). To `COC1=C(OC)C(=O)c2ccccc2C1=O` belongs 37.3% (active).

With `CCN(CC)CCOCCOC(=O)C1(c2ccccc2)CCCC1`, the inhibition was -2.7%.
